Bioassay records: PubChem, several laboratories
CYP2C9 inh – blockers of cytochrome P450 2C9 activity – biochemical, luminescence, ADME assay, primary screen. 96,000 compounds, 20% hits. inhibition, % at 5 µM. CYP2C9 Supersomes, luciferin-H conversion. P11712;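 active = blocking of liver enzyme CYP2C9 beyond about 50% at 5 µM, limit read from the data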
Target sequence (P11712 whole entry, looked up): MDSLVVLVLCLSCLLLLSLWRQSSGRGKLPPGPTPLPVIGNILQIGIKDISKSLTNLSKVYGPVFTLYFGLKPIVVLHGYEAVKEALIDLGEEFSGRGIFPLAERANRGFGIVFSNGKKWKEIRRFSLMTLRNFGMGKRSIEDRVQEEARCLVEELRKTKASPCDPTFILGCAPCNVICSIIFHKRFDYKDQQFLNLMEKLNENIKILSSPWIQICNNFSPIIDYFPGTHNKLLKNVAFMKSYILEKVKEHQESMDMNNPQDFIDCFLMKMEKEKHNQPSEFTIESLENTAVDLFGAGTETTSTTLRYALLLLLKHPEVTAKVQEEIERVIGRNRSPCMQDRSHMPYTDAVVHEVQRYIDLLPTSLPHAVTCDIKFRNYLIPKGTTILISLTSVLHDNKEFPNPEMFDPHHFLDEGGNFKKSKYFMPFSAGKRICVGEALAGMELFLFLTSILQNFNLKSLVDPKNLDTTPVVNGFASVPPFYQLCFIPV
sEH inhibitor – soluble epoxide hydrolase inhibitors, primary screen, biochemical, human sEH; Bifunctional epoxide hydrolase 2 (Homo sapiens), P34913; recombinant human sEH enzymatic activity assay; inhibition, % at 2 µM; 91,000 compounds, 0.34% hits; in the data active = inhibition above about 80%
CYP2C19 act – human CYP2C19 activators, primary screen, biochemical, luminescence; Cytochrome P450 2C19 (Homo sapiens), P33261; recombinant CYP2C19, luciferin-H EGE luminescence; stronger effect = higher value; 0 = fully inhibited enzyme, 1 = untreated enzyme; activation factor at 5 µM; 96,000 tested, under 10 active; AID 1025, 2008;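 active = activation factor of at least 2 at 5 µM in the primary screen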;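 note: 0 = wells with 2.5 mM tranylcypromine and 1 = vehicle-only wells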
sEH act – soluble epoxide hydrolase activators, primary screen, biochemical, human sEH | Bifunctional epoxide hydrolase 2 (Homo sapiens), P34913 | purified human sEH enzymatic activity, activator screen | activation, % at 2 µM | 91,000 compounds, 0.04% hits; in the data active = activation above about 37%
CYP2C9 activ – human CYP2C9 activators, primary screen, biochemical, luminescence. recombinant CYP2C9, luciferin-H conversion; stronger effect = higher value; factor 1 = untreated enzyme, 0 = blocked. activation factor at 5 µM. 96,000 compounds, 1.4% hits. AID 1024, 2008;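 active = activation factor of 2 or more for CYP2C9 at a 5 µM dose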;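 note: 0 = sulfaphenazole-blocked wells and 1 = vehicle-only wells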
CYP2C19 inhib – blockers of cytochrome P450 2C19 activity – biochemical, luminescence, ADME assay, primary screen. P33261. CYP2C19 Supersomes, luciferin-H EGE luminescence, 30 min. inhibition, % at 5 µM. 96,000 compounds, 21% hits;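 active = CYP2C19 inhibition above a set limit at 5 µM in the primary screen, cut at about 50% in these data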;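 note: plate controls were negative control wells for no effect and 2.5 mM tranylcypromine positive control for full effect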
Active calls of the source: *; nt = not tested or not shown. Shown are actives, neighbours in structure and some others; about 27% of the full set was active somewhere.

SMILES | CYP2C9 inh | sEH inhibitor | CYP2C19 act | sEH act | CYP2C9 activ | CYP2C19 inhib
CC(=O)OCc1c(C(F)(F)F)nn(C)c1SCc1ccc(Cl)cc1 | 62* | 12 | 0 | -10 | 0.4 | 99*
O=C(Cn1nc(-c2ccccc2F)ccc1=O)NCc1ccc2c(c1)OCO2 | 56* | -1 | 0.3 | 3 | 0.4 | 72*
COCCSc1ccccc1C(=O)NCc1ccc(S(N)(=O)=O)cc1 | -2 | 6 | 1.1 | -5 | 1 | -12
C=CCN1C(c2ccccc2)=CS/C1=C(\C#N)c1nnc2n1CCCCC2 | 27 | nt | 0.2 | nt | 0.7 | 83*
COC(=O)c1ccc(C2c3c(n[nH]c3C)C(=O)N2c2ccc(C)cc2)cc1 (stereo not given) | 63* | -2 | 0.2 | 4 | 0.4 | 77*
Cc1ccc(S(=O)(=O)N2CCN(c3nc(C(C)C)c4c(c3C#N)CC(C)(C)OC4)CC2)cc1 | 95* | -7 | 0.3 | 8 | 0.1 | 68*
COc1ccc2oc(=O)c(C(=O)N3CCN(c4ccccc4)CC3)cc2c1 | 32 | -13 | 0.7 | 10 | 0.7 | 30
Cc1cc(Cl)ccc1OCCCC(=O)N1CCCCC1 | -26 | -20 | 0 | 19 | 1.3 | 97*
CN(C)c1ccc(C(CC(=O)O)NC(=O)c2ccc(Cl)cc2)cc1 (stereo not given) | 3 | -6 | 0.9 | 6 | 1 | 14
COC(=O)Nc1snnc1C | 16 | -3 | 0.9 | 0 | 0.8 | 9
N#CCSc1nc(N)c(C#N)c(C2CCCCC2)c1C#N | 53* | 6 | 0.9 | -8 | 0.5 | 11
CCn1ccnc1C(O)c1ccc(N(C)C)cc1 (stereo not given) | 0 | -6 | 0.4 | 6 | 1 | 62*
COCCNCCOc1ccccc1-c1ccccc1 | 13 | -10 | 0.4 | 6 | 0.9 | 59*
Cc1ccc(C(=O)CC2SC(N)=NC2=O)cc1 (stereo not given) | -17 | 17 | 0.9 | -17 | 1.2 | 9
CCOc1ccc(C(=O)CN2CCN(S(=O)(=O)c3ccc(OC)cc3)CC2)cc1 | 22 | -15 | 0.2 | 19 | 0.8 | 77*
O=S(=O)(Nc1ccc2c(c1)CCC2)c1cccs1 | 83* | nt | 0 | nt | 0.2 | 99*
CCOCCCNC(=O)CN1CCN(c2ccc(F)cc2)CC1 | -14 | -14 | 0.9 | 12 | 1.1 | 6
COC(=O)CSc1nnc(CNC(=O)c2cccs2)n1-c1cc(OC)ccc1OC | -6 | -2 | 1.1 | -1 | 1.1 | -6
CC(=O)c1cccc(NC(=O)c2cc3nc(C)cc(C)n3n2)c1 | -1 | -2 | 1 | 5 | 1 | -3
COCCNC(=O)CN(C(=O)Cn1nnc2ccccc21)c1ccc(C)c(F)c1 | nt | 6 | nt | -2 | nt | nt
Fc1ccccc1C(c1nnnn1Cc1ccc2c(c1)OCO2)N1CCN(Cc2ccco2)CC1 (stereo not given) | -20 | -4 | 0.8 | 7 | 1.2 | 23
O=C(Nc1nccs1)c1ccc(COc2ccccc2Br)o1 | 91* | -8 | 0.1 | 11 | 0.1 | 88*
O=C(Nc1ccccc1)c1ccccc1OCC(O)CN1C(=O)c2ccccc2S1(=O)=O (stereo not given) | 76* | 13 | 0.4 | -13 | 0.2 | 63*
Cc1csc(SCC(=O)NCc2cccs2)n1 | 16 | nt | 0.6 | nt | 0.8 | 36
CCCc1[nH]n(-c2nc3ccccc3s2)c(=O)c1C=NCC(C)C | 51* | -4 | 0.7 | 4 | 0.5 | 33
SMILES | CYP2C9 inh | sEH inhibitor | CYP2C19 act | sEH act | CYP2C9 activ | CYP2C19 inhib
CCCCC(c1nnnn1CS(=O)(=O)c1ccc(C)cc1)N1CCN(c2ccccc2)CC1 (stereo not given) | 69* | -1 | 0.4 | 1 | 0.3 | 65*
O=S(=O)(Cc1ccc(Cl)cc1)N1CCCC1 | 7 | 8 | 0.1 | -5 | 0.9 | 93*
Cc1nc2ccc(-c3ccccc3)cc2o1 | 1 | 4 | 0.9 | -6 | 1 | 9
COc1cc(OC)cc(C(=O)N2CCC(N3CCCCCC3)CC2)c1 | nt | 8 | nt | -4 | nt | nt
O=C(Nc1ccn(Cc2ccccc2F)n1)c1ccc(COc2cccc(Br)c2)cc1 | 88* | 21 | 0.8 | -19 | 0.1 | 19
O=C(CN1CCN(c2ccc(Cl)cc2)CC1)Nc1ccc(F)cc1 | 49 | -11 | 0.8 | 5 | 0.5 | 23
COc1ccc(-c2nnc(SCC#CCO)o2)cc1OC | 6 | 7 | 0.8 | -8 | 0.9 | 16
Cc1[nH]c(=O)[nH]c(=O)c1S(=O)(=O)N1CCCC(C(=O)N2CCC(Cc3ccccc3)CC2)C1 (stereo not given) | -7 | nt | 0.5 | nt | 1.1 | 53*
CCCn1nnc(NC(=O)C(C)Oc2ccc(Cl)cc2Cl)n1 (stereo not given) | 21 | 11 | 0.7 | -11 | 0.8 | 26
C=C(C)COc1ccc(-c2nc(N)nc(C)c2Oc2ccccc2OC)c(O)c1 | 24 | 5 | 0.8 | -5 | 0.8 | 17
O=C1C(=O)N(CCCn2ccnc2)C(c2ccccn2)/C1=C(/O)c1ccccc1 (stereo not given) | 49 | nt | 0.9 | nt | 0.5 | 8
CCC1=NC(c2ccccc2Cl)N(O)C1(C)C (stereo not given) | -9 | -3 | 1 | 3 | 1.1 | -5
CCCCCCCC(=O)N/N=C/c1ccc(Br)cc1 | 18 | 69 | 0.2 | -69 | 0.8 | 75*
COc1ccc(OC)c(NC(=O)C23CCC(C)(C(=O)O2)C3(C)C)c1 (stereo not given) | -103 | 6 | 0.4 | -5 | 2* | 61*
CCOC(=O)c1[nH]c(C)c(C(=O)OCCN2C(=O)c3ccccc3C2=O)c1C | 85* | nt | 0.3 | nt | 0.2 | 67*
O=C(NCCCNC(=O)c1cccs1)c1cccs1 | 42 | nt | 0.7 | nt | 0.6 | 27
COc1cccc(OCCSc2nc(N)cc(N)n2)c1 | -28 | -8 | 0.8 | 7 | 1.3 | 24
CCc1ccc(NC(=O)Nc2ccc3c(c2)N(C)C(=O)CS3)cc1 | 32 | 91* | 0.9 | -91 | 0.7 | 8
COc1ccc(-c2nc(CN3CCC(C(=O)N4CCc5ccccc54)CC3)c(C)o2)cc1OC | 30 | nt | 0.9 | nt | 0.7 | 13
O=C(Nc1ccon1)c1cccc(S(=O)(=O)N2CCCCCC2)c1 | 65* | -24 | 0.1 | 23 | 0.4 | 93*
CC(C)Cc1cc(C(=O)N2N=C(C(F)F)CC2(O)C(F)F)c2ccccc2n1 (stereo not given) | nt | 2 | nt | 3 | nt | nt
COc1ccc(/C=N/NC(=O)c2ccccc2O)cc1Cn1cc(Cl)cn1 | 51* | 60 | 0.9 | -60 | 0.5 | 11
